These results are taken from ChEMBL document CHEMBL3988442, “University of Dundee, Small-Polar-MMV Screening Library” (2021).

SMILES strings stand for the structures. Among all 48,000 compounds or so, about 13,000 (27%) showed an effect of 50% or more. Some of the results follow.

This assay relates to Wolbachia pipientis. Nature of the assay: Anti-Wolbachia Cell-Based Screen. The assay is classed as functional. Further details: scale not given: in the data most compounds retested in dose-response had high values. The following applies: 5 µM.
With `CC(C)OCCSc1nnnn1C1CCOCC1`, the “Percent Effect” value is -9.456%.

Consider `c1ccc2[nH]c(C3CCN(Cc4nc(C5CC5)no4)CC3)cc2c1`, for which the “Percent Effect” value came out at 8.105%.

Regarding `C=C(C)CNC(=O)C1CCCN(C2CCN(C(C)C)CC2)C1` (configuration not stated), the “Percent Effect” value amounted to -1.601%.

Turning to `CC(c1nc(C2CC2)no1)N1CCN(CCN2CCCC2=O)CC1` (configuration not stated), the “Percent Effect” value was found to be 130.5%.

For `CCCN1CCC(CC(=O)N(C)CC(=O)c2ccc(O)cc2)CC1`, the “Percent Effect” value is listed as -25.77%.

With `Cc1nc(-c2cccc(N3CCC(N4CCCC4)CC3)c2)cs1`, the “Percent Effect” value was -1.882%.

On to `COCCN1CC(c2nc(CSC)no2)CCC1=O` (configuration not stated), for which the “Percent Effect” value was 7.021%.

As for `CC(C)N1CCC(Nc2ccn(Cc3ccccn3)n2)C1=O` (configuration not stated), the “Percent Effect” value is reported as 7.705%.

Take `Cc1cc(N2CCCC(OC(=O)CCc3cnn(C)c3)C2)nc(C)n1` (configuration not stated): the “Percent Effect” value was 0.03167%.

As for `Cc1cc(NC(=O)CNCc2csc(-c3ncccn3)n2)ccc1Cl`, the “Percent Effect” value was 12.11%.

In the case of `COc1ccc(CCCC(=O)N2CCCC(n3cccn3)C2)cc1` (configuration not stated), the “Percent Effect” value was 8.149%.

Regarding `COc1cccc(Nc2nc(C3CCCNC3)c3sc(C)c(C)n23)c1.Cl` (configuration not stated), the “Percent Effect” value was found to be 119.3%.

Regarding `O=C1NCCN2CCN(C(=O)Nc3ccc(-c4ccccc4)cc3)CC12` (configuration not stated), the “Percent Effect” value is -8.363%.

On to `CN(C)c1ccc(C(=O)NCC2(c3ccccc3)CCOCC2)cc1`, for which the “Percent Effect” value is 9.489%.

Regarding `O=C(O)C(F)(F)F.O=C(c1ccc(F)cc1)N1CC[C@H]2[C@H]1CCN2CC1CCOCC1`, the “Percent Effect” value is given as -29.44%.

For `O=C(c1ccccn1)N1CCc2c(nc(N3CCCC3)[nH]c2=O)C1`, the “Percent Effect” value is listed as -8.561%.

On to `CS(=O)(=O)N1CCCCC12CCN(C(=O)c1ccccc1)C2` (configuration not stated), for which the “Percent Effect” value was -1.645%.

As for `NC(=O)CCn1ccc(NC(=O)c2ccc(Br)o2)n1`, the “Percent Effect” value is on record as -16.68%.

Consider `c1cncc(-c2ccc3c(c2)C2(CCNCC2)CC3)c1`, for which the “Percent Effect” value is reported as 1.24%.

Regarding `COc1ccc(NC(=O)CSc2ccc3nncn3n2)c(OC)c1`, the “Percent Effect” value came to 116.1%.

As for `CN(C)c1cc2c(nn1)CCN(C(=O)c1ccc(-n3cccn3)nc1)C2`, the “Percent Effect” value amounted to 103.2%.

As for `COc1nc(C)c(C(=O)N2CCN(c3ncccc3C)CC2)s1`, the “Percent Effect” value is on record as -23.23%.

As to `CN(CCc1ccccn1)C1CCCN(Cc2noc(C3CC3)n2)C1` (configuration not stated), the “Percent Effect” value worked out at 103.4%.

Take `O=C(Cc1cccc(F)c1)NCCNCc1ccc2c(c1)CCO2`: the “Percent Effect” value is listed as -2.552%.

As for `O=C(c1scc2c1OCCO2)N1CCOC(CCc2ccccc2)C1` (configuration not stated), the “Percent Effect” value was determined as -26.43%.

With `Cc1ccc2nc(-c3cnc(N)nc3)c(C)c(C(=O)N(C)C)c2c1`, the “Percent Effect” value is 2.177%.

Consider `CC(=O)N1CCCC(C(=O)NCCOc2cc(C)cc(C)c2)C1` (configuration not stated), for which the “Percent Effect” value is recorded as 99.72%.

In the case of `O=C(C1CCCO1)N1C[C@@H]2CCN(c3cnccn3)C[C@@H]2C1.O=C(O)C(F)(F)F` (some centres not stated), the “Percent Effect” value worked out at 102.5%.

As to `Cc1ccc(CN2CCn3cc(CN(C)Cc4ccco4)nc3C2)o1.O=C(O)C(F)(F)F.O=C(O)C(F)(F)F`, the “Percent Effect” value is 18.64%.

With `CC(C)(C)c1cnc(CN2C(=O)CC3(CCSC3)C2=O)o1` (configuration not stated), the “Percent Effect” value is reported as -9.013%.

Turning to `Cc1ccc(-c2nc(CN3CCn4c(nnc4C4CC4)C3)cs2)o1`, the “Percent Effect” value is 3.918%.

Consider `COC(=O)CC1CCN(C(=O)c2ccc(C)cc2)CC1`, for which the “Percent Effect” value is listed as 100%.
